Measured values taken from PubChem BioAssay (Tox21).
A number with no mark means an inactive call. Results filed as inconclusive are left out. Where a call stands in place of a potency, no number is given. Active and inactive are the calls of the source. Unless noted, calls come from the whole dose curve; as a rule, active = well fitted curve in the direction sought with a large enough effect in the repeat runs; inconclusive = weak or mixed curves; inactive = no such curve, though single readings can be large; an effect the other way counts as inactive or inconclusive. Non-standard residues stand in square brackets, D forms with d. Residues, ends and D or L forms follow the SMILES beside them. *: point of attachment. Sta = CC(C)C[C@H](N)[C@@H](O)CC(=O)O; Isovaleryl = CC(C)CC(=O)*

What was measured:
[1] = qHTS assay to identify small molecule antagonists of the retinoid acid receptor (RAR) signaling pathway - cell viability counter screen (AID 1159551); note: nearly all actives have a fitted effect of over 35% in size
Summary of the method: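 Cytotoxicity counter screen: ATP content quantified by CellTiter-Glo luminescence in C3RL4 cells treated 6 hr at 37 C with compound and retinol (1 uM final). Cells plated at 1,000/well and cultured overnight before dosing.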

[2] = qHTS assay to identify small molecule antagonists of the retinoic acid receptor (RAR) signaling pathway (AID 1159552; note: nearly all actives have a fitted effect of over 50% in size)
Summary of the method: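 Readout: luciferase luminescence, 30 min post-reagent at RT. Setup: C3RL4 RARE reporter cells, compounds plus retinol 1 uM final, 6 hr incubation at 37 C and 5% CO2.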

[3] = qHTS assay to identify small molecule agonists of the retinoic acid receptor (RAR) signaling pathway (AID 1159553)
Summary of the method: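 Luminescence was measured 30 min after luciferase reagent addition at room temperature. Before that, C3RL4 reporter cells (1,000 per well, plated overnight) were treated with compound for 6 hr at 37 C and 5% CO2.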

[4] = qHTS assay to identify small molecule antagonists of the estrogen related receptor (ERR) signaling pathway from Tox21 library - cell viability counter screen (AID 1224834); note: nearly all actives have a fitted effect of over 30% in size
Summary of the method: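 CellTiter-Fluor fluorescence, read after 30 min at 37 C, measures viability of ERR cells. Cells plated at 2,000/well and incubated 6 h before pin-tool compound addition, then exposed 17.5 hours at 37 C.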

[5] = target: Luciferin 4-monooxygenase (Photinus pyralis) (UniProt P08659); assay: qHTS assay to identify small molecule inhibitors of firefly luciferase (AID 1224835); note: nearly all actives have a fitted effect of over 25% in size; note: potency is the fitted concentration of half-maximal effect
Summary of the method: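 Inhibition of purified Photinus luciferase is measured by luminescence. Substrate levels (D-luciferin, ATP) sit at their KM values. Each compound is tested in a concentration series.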

[6] = qHTS assay to identify small molecule agonists of the constitutive androstane receptor (CAR) signaling pathway - cell viability counter screen (AID 1224836); note: nearly all actives have a fitted effect of over 45% in size
Summary of the method: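 Compound titrations (15 concentrations) went onto HepG2-CYP2B6-hCAR cells 4 h after seeding, alongside PK11195 at a final 0.75 uM; a 23 h, 37 C/5% CO2 incubation preceded CellTiter-Fluor viability measurement.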

[7] = qHTS assay to identify small molecule antagonists of the constitutive androstane receptor (CAR) signaling pathway - cell viability counter screen (AID 1224837); note: nearly all actives have a fitted effect of over 45% in size
Summary of the method: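 Cytotoxicity counter-screen: CellTiter-Fluor fluorescence after 23 h compound exposure (15-point qHTS) in double-stable HepG2-CYP2B6-hCAR cells, with 50 nM CITCO added.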

[8] = target: Nuclear receptor subfamily 1 group I member 3 (Homo sapiens) (UniProt Q14994); assay: qHTS assay to identify small molecule antagonists of the constitutive androstane receptor (CAR) signaling pathway (AID 1224838);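 note: HepG2 cells stably expressing hCAR with CYP2B6 luciferase reporter stimulated by CITCO; nearly all actives have a fitted effect of over 40% in size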
Summary of the method: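 Antagonism measured as luciferase signal (ONE-Glo, 30 min, room temperature) in CAR-stimulated cells: HepG2-CYP2B6-hCAR double-stable line exposed 24 hr at 37 C to compound in a 15-point series plus 50 nM CITCO.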

[9] = target: Nuclear receptor subfamily 1 group I member 3 (Homo sapiens) (UniProt Q14994); assay: qHTS assay to identify small molecule agonists of the constitutive androstane receptor (CAR) signaling pathway (AID 1224839); note: nearly all actives have a fitted effect of over 15% in size; note: potency is the fitted concentration of half-maximal effect;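 for activation: HepG2 cells stably carrying human CAR and a CYP2B6 luciferase reporter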
Summary of the method: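 In this screen, CAR-driven CYP2B6 promoter activity is measured by luminescence in HepG2-CYP2B6-hCAR cells after 24 h with test compounds and 0.75 uM PK11195 (final concentration).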

[10] = qHTS assay to identify small molecule antagonists of the estrogen related receptor signaling pathway with the pleiotropic PPARgamma coactivator (PGC) from Tox21 10K library - cell viability counter screen (AID 1224840; active = well fitted cell-killing curve with a large enough effect in the repeat runs, not every such curve was filed as active; note: nearly all actives have a fitted effect of over 40% in size)
Summary of the method: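 Counter-screen for cytotoxicity: after 17.5 h compound exposure at 37 C, CellTiter-Fluor reagent added to PGC/ERR cells for 30 min and fluorescence read. Cells were seeded at 2,000 per well 6 h before dosing.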

[11] = target: Thyrotropin receptor (Homo sapiens) (UniProt P16473); assay: qHTS assay to identify small molecule agonists of the thyroid stimulating hormone receptor (TSHR) signaling pathway (AID 1224843; calls by dose curve; note: nearly all actives have a fitted effect of over 45% in size)
Summary of the method: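 Agonist activity read as cAMP rise via d2/cryptate HTRF competition, 1 h room-temperature detection, in HEK293 cells expressing TSHR. Fifteen-point titrations, each run in triplicate, with a 30 min room-temperature incubation beforehand.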

[12] = qHTS assay to identify small molecule agonists of the hypoxia (HIF-1) signaling pathway - cell viability counter screen (AID 1224844; calls by dose curve; note: nearly all actives have a fitted effect of over 50% in size)
Summary of the method: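 Cytotoxicity measured by CellTiter-Glo ATP luminescence in the wells also read for beta-lactamase signal. Cells were HRE-bla ME-180 (2,000/well, 0.5% dialyzed FBS), exposed to compounds for 17 h at 37C.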

[13] = qHTS assay to identify small molecule agonists of H2AX (AID 1224845; active = well fitted activation curve with a large enough effect in the signal ratio in the repeat runs, not every such curve was filed as active; the % refers to the signal ratio)
Summary of the method: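 Phospho-H2AX Ser139 measured by HTRF (ex 320 nm; em 665 and 620 nm) after 24 hr antibody incubation. Compounds, 15 concentrations, 0.76% DMSO, were applied to CHO-K1 cells for 3hr at 37C before lysis.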

[14] = qHTS assay to identify small molecule agonists of H2AX - cell viability counter screen (AID 1224847; calls by dose curve; note: top concentration of the series differs between compounds; nearly all actives have a fitted effect of over 30% in size)
Summary of the method: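 Read-out: CellTiter-Glo luminescence, 30 min RT. Cells: wild-type CHO-K1, 1000/well, 10% FBS, plated overnight at 37C. Treatment: 15 concentrations, 3 hr, 37C, 0.76% DMSO.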

[15] = qHTS RealTime-Glo MT Cell Viability Assay in HepG2 cells - 24 hour (AID 1224867); note: nearly all actives have a fitted effect of over 50% in size
Summary of the method: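 Real-time, nonlytic viability: 600 HepG2 cells/well mixed with NanoLuc enzyme plus prosubstrate; 5 h settle, compound (DMSO) added by pintool; luminescence monitored over 40 h at 37 C.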

[16] = qHTS assay to identify small molecule antagonists of the estrogen related receptor signaling pathway with the pleiotropic PPARgamma coactivator (PGC) from Tox21 10K library (AID 1224841; call rule not given here; note: actives are mostly falling curves and most rising ones were filed inactive; nearly all actives have a fitted effect of over 50% in size)
Summary of the method: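 Luminescence (One-Glo, 30 min at room temperature) after 18 h compound treatment at 37 C of PGC/ERR reporter cells plated at 2,000 cells/well and settled 6 h beforehand.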

[17] = qHTS assay to identify small molecule agonists of the estrogen related receptor signaling pathway with the pleiotropic PPARgamma coactivator (PGC) from Tox21 10K library (AID 1224842); note: nearly all actives have a fitted effect of over 15% in size
Summary of the method: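 Luminescence from One-Glo (30 min, room temperature) measured after PGC/ERR cells had 18 h at 37 C with pinned compound (23 nL in DMSO). Cells had been seeded at 2,000 per well and pre-incubated 6 h.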

[18] = qHTS assay to identify small molecule agonists of the estrogen related receptor (ERR) signaling pathway from Tox21 library (AID 1224849; calls by dose curve; note: nearly all actives have a fitted effect of over 15% in size); details: ERR reporter cell line, ONE-Glo luciferase, 18 h; at 92.4 µM (top of the series) unless noted
Summary of the method: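 Luminescent agonist read-out (One-Glo, 30-minute room-temperature incubation) following 18-hour compound treatment at 37 C of the ERR cell line, which had been plated 6 hours before dosing.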

[19] = qHTS assay to identify small molecule agonists of the hypoxia (HIF-1) signaling pathway (AID 1224846; active = well fitted activation curve with a large enough effect in the signal ratio in the repeat runs, not every such curve was filed as active; the % refers to the signal ratio)
Summary of the method: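 Compounds added to ME-180 cells carrying hypoxia-response-element beta-lactamase reporter (0.5% dialyzed FBS, 5 h preplating), 17 h at 37C; agonist activity detected by CCF4-AM B/G FRET read-out.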

[20] = qHTS assay to identify small molecule antagonists of the estrogen related receptor (ERR) signaling pathway from Tox21 library (AID 1224848); note: nearly all actives have a fitted effect of over 50% in size
Summary of the method: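 Luciferase luminescence (ONE-Glo, 30 min room temperature) was the read-out. Cells of the NTP-supplied ERR line, 2,000 per well, were given 6 h at 37 C before compound addition in DMSO and 18 h exposure at 37 C.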

Thyrotropin receptor (Homo sapiens), sequence (P16473 whole entry, looked up): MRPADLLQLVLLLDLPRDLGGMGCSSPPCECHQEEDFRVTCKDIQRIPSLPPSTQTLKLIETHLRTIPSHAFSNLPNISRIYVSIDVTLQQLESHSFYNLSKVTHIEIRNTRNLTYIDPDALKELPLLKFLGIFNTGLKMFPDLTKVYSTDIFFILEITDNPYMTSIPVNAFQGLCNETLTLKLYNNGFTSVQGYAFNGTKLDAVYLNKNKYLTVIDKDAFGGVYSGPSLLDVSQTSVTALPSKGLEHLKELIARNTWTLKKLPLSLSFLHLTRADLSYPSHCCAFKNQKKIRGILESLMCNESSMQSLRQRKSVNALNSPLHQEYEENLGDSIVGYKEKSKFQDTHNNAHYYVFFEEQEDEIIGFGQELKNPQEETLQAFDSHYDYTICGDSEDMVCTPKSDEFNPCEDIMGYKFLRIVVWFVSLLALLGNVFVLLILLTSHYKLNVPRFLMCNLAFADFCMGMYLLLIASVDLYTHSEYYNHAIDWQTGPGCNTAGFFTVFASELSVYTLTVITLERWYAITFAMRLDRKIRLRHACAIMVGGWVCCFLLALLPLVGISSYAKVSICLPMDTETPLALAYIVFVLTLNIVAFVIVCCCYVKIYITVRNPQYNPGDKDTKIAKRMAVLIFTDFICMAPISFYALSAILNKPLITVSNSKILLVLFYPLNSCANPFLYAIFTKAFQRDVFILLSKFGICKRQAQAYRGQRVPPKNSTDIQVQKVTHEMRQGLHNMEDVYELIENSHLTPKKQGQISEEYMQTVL
Luciferin 4-monooxygenase (Photinus pyralis), sequence (P08659 whole entry, looked up): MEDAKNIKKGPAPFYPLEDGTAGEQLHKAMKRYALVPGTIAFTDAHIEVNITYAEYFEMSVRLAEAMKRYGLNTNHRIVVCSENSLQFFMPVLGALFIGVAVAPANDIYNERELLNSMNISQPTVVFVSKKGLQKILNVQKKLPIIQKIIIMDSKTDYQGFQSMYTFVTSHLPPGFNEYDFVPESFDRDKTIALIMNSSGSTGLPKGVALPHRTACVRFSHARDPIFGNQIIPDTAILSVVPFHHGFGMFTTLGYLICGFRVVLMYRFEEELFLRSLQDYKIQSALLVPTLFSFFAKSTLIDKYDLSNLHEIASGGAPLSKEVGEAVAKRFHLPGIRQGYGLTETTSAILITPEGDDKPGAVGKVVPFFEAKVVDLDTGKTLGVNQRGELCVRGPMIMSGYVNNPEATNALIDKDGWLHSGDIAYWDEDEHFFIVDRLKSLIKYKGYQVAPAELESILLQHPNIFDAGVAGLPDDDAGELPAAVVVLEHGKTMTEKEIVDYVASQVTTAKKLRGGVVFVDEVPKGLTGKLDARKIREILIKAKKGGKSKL
Nuclear receptor subfamily 1 group I member 3 (Homo sapiens), sequence (Q14994 whole entry, looked up): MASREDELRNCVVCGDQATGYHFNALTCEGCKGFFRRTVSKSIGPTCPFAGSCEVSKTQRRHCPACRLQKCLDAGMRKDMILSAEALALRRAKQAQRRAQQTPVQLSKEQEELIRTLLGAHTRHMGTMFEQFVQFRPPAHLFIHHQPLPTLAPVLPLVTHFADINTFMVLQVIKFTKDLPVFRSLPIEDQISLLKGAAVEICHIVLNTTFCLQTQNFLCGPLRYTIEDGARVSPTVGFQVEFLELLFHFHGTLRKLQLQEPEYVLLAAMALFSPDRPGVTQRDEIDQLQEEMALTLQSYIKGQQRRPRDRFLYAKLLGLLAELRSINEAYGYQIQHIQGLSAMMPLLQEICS

| Compound | outcome [1] | outcome [2] | Potency [3] | outcome [4] | Potency [5] | outcome [6] | outcome [7] | outcome [8] | Potency [9] | outcome [10] | Potency [11] | outcome [12] | outcome [13] | outcome [14] | outcome [15] | Potency [16] | Potency [17] | activity change, positive = activation [18] | outcome [19] | outcome [20] |
| --- | --- | --- | --- | --- | --- | --- | --- | --- | --- | --- | --- | --- | --- | --- | --- | --- | --- | --- | --- | --- |
| CCCOc1ccc(C(=O)OCCN(CC)CC)cc1N | inactive | inactive | inactive | inactive | inactive | inactive | inactive | inactive | inactive | inactive | inactive | inactive | inactive | inactive | inactive | – | – | – | – | – |
| O=c1[nH]c(=O)c2cn[nH]c2[nH]1 | inactive | inactive | inactive | inactive | inactive | inactive | inactive | inactive | inactive | inactive | – | inactive | inactive | – | inactive | inactive | inactive | -22.5% | – | – |
| N=C(N)N | inactive | inactive | inactive | inactive | inactive | inactive | inactive | inactive | inactive | inactive | inactive | inactive | inactive | inactive | inactive | inactive | inactive | 0.947% [at 42.5 µM] | inactive | – |
| CC(C)OC(=O)C(C(=O)OC(C)C)=C1SC=CS1 | inactive | inactive | inactive | inactive | inactive | inactive | inactive | inactive | 13.3 µM (active) | inactive | inactive | inactive | inactive | – | inactive | inactive | – | -19.5% [at 42.5 µM] | inactive | – |
| CC(C)CC(=O)N[C@H](C(=O)N[C@H](C(=O)N[C@@H](CC(C)C)[C@@H](O)CC(=O)N[C@@H](C)C(=O)N[C@@H](CC(C)C)[C@@H](O)CC(=O)O)C(C)C)C(C)C (Isovaleryl-VV[Sta]A[Sta]-OH) | inactive | inactive | inactive | inactive | inactive | inactive | inactive | inactive | inactive | inactive | inactive | inactive | inactive | inactive | inactive | – | – | – | – | – |
| CC(C)CC(O)Cc1ccccc1 (stereo unspecified) | inactive | inactive | inactive | inactive | inactive | inactive | inactive | inactive | inactive | inactive | inactive | inactive | inactive | inactive | inactive | – | – | – | inactive | – |
| CCCCCCCCOCCC#N | inactive | inactive | inactive | inactive | inactive | inactive | inactive | inactive | inactive | inactive | inactive | inactive | inactive | inactive | inactive | inactive | inactive | 3% | inactive | – |
| CCOc1ccccc1OCCN[C@H](C)Cc1ccc(OC)c(S(N)(=O)=O)c1 | inactive | inactive | inactive | inactive | inactive | inactive | inactive | inactive | inactive | inactive | inactive | inactive | inactive | inactive | inactive | – | – | – | inactive | – |
| CC(=O)c1ccc2ccc3ccccc3c2c1 | inactive | inactive | inactive | inactive | 31.5 µM (active) | inactive | inactive | inactive | 60.8 µM (active) | inactive | inactive | inactive | – | – | inactive | inactive | inactive | 8.72% | – | – |
| C=CCN(CC=C)CC=C | inactive | inactive | inactive | inactive | inactive | inactive | inactive | inactive | inactive | inactive | inactive | inactive | inactive | inactive | inactive | – | – | – | inactive | – |
| C=CCN1CCc2nc(N)sc2CC1 | inactive | inactive | inactive | inactive | inactive | inactive | inactive | inactive | inactive | inactive | inactive | inactive | inactive | inactive | inactive | – | – | – | inactive | – |
| CSC(=O)c1cccc2nnsc12 | inactive | inactive | inactive | inactive | inactive | inactive | inactive | inactive | inactive | inactive | inactive | inactive | inactive | inactive | inactive | – | – | – | – | – |
| CCN(CC)CC | inactive | inactive | inactive | inactive | inactive | inactive | inactive | inactive | inactive | inactive | inactive | inactive | inactive | inactive | inactive | – | – | – | – | – |
| CN1CCN(C(=O)C2CCCCC2)CC1 | inactive | inactive | inactive | inactive | inactive | inactive | inactive | inactive | inactive | inactive | inactive | inactive | inactive | inactive | inactive | – | – | – | inactive | – |
| CC(C)(C)C(=O)CCc1ccc(Cl)cc1 | inactive | inactive | inactive | inactive | inactive | inactive | inactive | inactive | inactive | inactive | – | inactive | inactive | inactive | inactive | inactive | inactive | 2.37% | inactive | inactive |
| C=CCOC(=O)CCCCCCCC | inactive | inactive | inactive | inactive | inactive | inactive | inactive | inactive | inactive | inactive | – | inactive | inactive | inactive | inactive | – | – | – | inactive | – |
